Results reported in PubChem BioAssay (NCATS).
Inconclusive results are not listed. Where a call stands in place of a potency, no number is given. Active and inactive are the calls of the source. Unless noted, calls follow the shape of the dose curve; as a rule, active = well fitted curve in the direction sought with a large enough effect; inconclusive = small, poorly fitted or top-dose-only effect, or another doubt; inactive = no such curve, though single readings can be large; an effect the other way counts as inactive or inconclusive.

Legend:
[1] = molecular target: Alpha-galactosidase A (Homo sapiens) (UniProt P06280); assay: Counterscreen for Glucocerebrosidase Inhibitors: qHTS Assay for Human alpha-Galactosidase at pH 4.5 (AID 992)
Sequence of Alpha-galactosidase A (Homo sapiens) (P06280 whole entry, looked up): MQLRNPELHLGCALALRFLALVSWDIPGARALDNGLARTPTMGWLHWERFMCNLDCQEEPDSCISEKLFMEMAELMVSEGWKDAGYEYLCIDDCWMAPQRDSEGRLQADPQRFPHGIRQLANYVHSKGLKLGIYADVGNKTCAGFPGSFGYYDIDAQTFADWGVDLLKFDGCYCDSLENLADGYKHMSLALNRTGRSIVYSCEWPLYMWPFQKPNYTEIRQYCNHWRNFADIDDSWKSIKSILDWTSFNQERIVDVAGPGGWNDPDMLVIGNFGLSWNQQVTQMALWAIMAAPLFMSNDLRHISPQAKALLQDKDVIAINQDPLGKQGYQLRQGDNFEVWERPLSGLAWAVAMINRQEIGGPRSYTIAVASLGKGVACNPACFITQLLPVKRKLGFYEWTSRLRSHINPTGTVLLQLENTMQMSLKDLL
Method in brief: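 Each compound is preincubated briefly with 2 nM enzyme before substrate addition (80 uM); plates then sit 20 min at ambient temperature, are quenched with 1M NaOH/1M glycine, and read fluorometrically.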

[2] = molecular target: alpha-glucosidase (Oryza sativa, rice) (UniProt Q653V4); assay: Counterscreen for Glucocerebrosidase Inhibitors: qHTS Assay for Rice alpha-Glucosidase at pH 5.0 (AID 997)
Method in brief: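 Endpoint fluorogenic assay at pH 5.0: compounds (0.7 nM to 77 uM) titrated against 4 nM rice enzyme and 400 uM 4-MU-alpha-glucoside for 20 min at room temperature; NaOH/glycine stop, read ex 365/em 440 nm, Hill-fitted AC50.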

[3] = Validation of Assay for Modulators of Lamin A Splicing (AID 1459; active = well fitted curve in the direction sought with a large enough effect in the signal ratio; the % refers to the signal ratio;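 also: cells exposed to compound for two days before reading; ratio rise marks activators and ratio drop marks inhibitors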)
Method in brief: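 Readout: ratio of GFP (500-530 nm) to RFP (575-640 nm) total object intensity by 488 nm laser-scanning cytometry after 48 hrs. Cells were HeLa S3 clones carrying lamin A-EGFP minigene plus DsRed2 viability reporter; vehicle 0.5% DMSO final.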

[4] = Cell Viability - LYMP2-023 (AID 975); also: nearly all actives have a fitted effect of over 55% in size; also: potency is read from the fitted curve at half-maximal effect
Method in brief: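 Steps: seed 2500 human lymphoblastoid cells per well, incubate 5 hr at 37 C, add compound for 24 hr at 37 C, add CellTiter-Glo, hold 30 min at room temperature, read luminescence. AC50 derived by Hill modelling.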

[5] = Cell Viability - LYMP2-025 (AID 976); also: potency is read from the fitted curve at half-maximal effect
Method in brief: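 Acute cytotoxicity is scored as a concentration-dependent fall in intracellular ATP, measured by luciferase luminescence, in human lymphoblastoid LYMP2-025 cells exposed to compound for 24 hours at 37 C. AC50 values come from standard Hill fits.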

[6] = Cell Viability - LYMP2-002 (AID 977);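 also: compound exposure lasted 24 h at 37 °C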; also: potency is read from the fitted curve at half-maximal effect
Method in brief: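 Human lymphoblastoid cells, 2500/well, complete medium; 5 h 37 C settle; compound 24 h 37 C; CellTiter-Glo, 30 min RT; luminescence. Decrease in ATP = cytotoxicity; AC50 via Hill equation.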

[7] = Cell Viability - LYMP2-006 (AID 978); also: nearly all actives have a fitted effect of over 60% in size; also: potency is read from the fitted curve at half-maximal effect
Method in brief: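 qHTS, 1536-well; 2500 cells/well, 5 hr 37 C; cpd 24 hr 37 C; CellTiter-Glo 30 min RT; luminescence. Tetraoctylammonium bromide pos. ctrl. AC50 via Hill eqn.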

[8] = Cell Viability - LYMP2-007 (AID 979);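 also: cells exposed to compound for 24 h before reading; nearly all actives have a fitted effect of over 60% in size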; also: potency is read from the fitted curve at half-maximal effect
Method in brief: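 Cells are seeded at 2500 per well and rested 5 hr. Compounds are then added over a concentration series for 24 hr at 37 C. CellTiter-Glo is added for 30 min at room temperature before luminescence reading.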

[9] = Cell Viability - LYMP2-008 (AID 980); also: nearly all actives have a fitted effect of over 60% in size; also: potency is read from the fitted curve at half-maximal effect
Method in brief: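 Cells seeded at 2500/well and rested 5 hr at 37 C; compounds added over a concentration range and incubated 24 hr at 37 C; CellTiter-Glo added, 30 min at room temperature; luminescence read and AC50 fitted with Hill model.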

[10] = Cell Viability - LYMP2-010 (AID 981); also: nearly all actives have a fitted effect of over 55% in size; also: potency is read from the fitted curve at half-maximal effect
Method in brief: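 Steps: seed 2500 LYMP2-010 cells per well; incubate 5 hr at 37 C; add compound; incubate 24 hr at 37 C; add CellTiter-Glo, wait 30 min at room temperature; read luminescence. Concentration-response fitted to Hill equation for AC50.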

[11] = Cell Viability - LYMP2-012 (AID 982);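 also: cellular ATP by luciferase luminescence where a drop means cytotoxicity; cells exposed to compound for one day before reading; nearly all actives have a fitted effect of over 55% in size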; also: potency is read from the fitted curve at half-maximal effect
[12] = Cell Viability - LYMP2-014 (AID 983); also: nearly all actives have a fitted effect of over 50% in size; also: potency is read from the fitted curve at half-maximal effect
Method in brief: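 Cells are plated at 2500/well and left 5 hr at 37 C. Compounds are added across a concentration range and incubated 24 hr at 37 C in complete medium. CellTiter-Glo is added, and luminescence is read after 30 min at room temperature.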

[13] = Cell Viability - LYMP2-016 (AID 984); also: nearly all actives have a fitted effect of over 55% in size; also: potency is read from the fitted curve at half-maximal effect
Method in brief: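 qHTS, 1536-well: 2500 LYMP2-016 cells/well, 5 hr 37 C, compound added, 24 hr 37 C, CellTiter-Glo 30 min RT, luminescence. Tetraoctylammonium bromide positive control. AC50 via Hill fit.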

[14] = Cell Viability - LYMP2-018 (AID 985);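 also: compound exposure lasted 24 hr at 37 °C; nearly all actives have a fitted effect of over 50% in size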; also: potency is read from the fitted curve at half-maximal effect
Method in brief: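 Seed 2500 lymphoblastoid cells per well, incubate 5 hr at 37 C, add compound and incubate 24 hr at 37 C, add CellTiter-Glo, wait 30 min at room temperature, then read luminescence.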

[15] = Cell Viability - LYMP2-020 (AID 986); also: nearly all actives have a fitted effect of over 55% in size; also: potency is read from the fitted curve at half-maximal effect
Method in brief: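 Seed 2500 cells per well and incubate 5 hr at 37 C. Add compounds at a concentration series and incubate 24 hr at 37 C. Add CellTiter-Glo, wait 30 min at RT, read luminescence, and fit a Hill curve for AC50.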

[16] = Cell Viability - LYMP2-022 (AID 987); also: nearly all actives have a fitted effect of over 55% in size; also: potency is read from the fitted curve at half-maximal effect
Method in brief: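 Cells were seeded at 2500 per well, rested 5 hr at 37 C, and treated with titrated compounds for 24 hr at 37 C. Cellular ATP was then quantified by luciferase luminescence, and AC50 values were derived from Hill-modelled concentration-response curves.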

[17] = Cell Viability - LYMP2-024 (AID 988); also: nearly all actives have a fitted effect of over 60% in size; also: potency is read from the fitted curve at half-maximal effect
Method in brief: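 qHTS cytotoxicity, human lymphoblastoid line, complete medium; 24 h cpd treatment, 37 C; CellTiter-Glo ATP luminescence readout; tetraoctylammonium bromide positive control; AC50 via Hill fit.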

[18] = Cell Viability - LYMP2-026 (AID 989); also: nearly all actives have a fitted effect of over 50% in size; also: potency is read from the fitted curve at half-maximal effect
Method in brief: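 Cells are seeded at 2500 per well and held 5 hr at 37 C. Compounds are added in concentration series for 24 hr, then CellTiter-Glo reagent is applied and luminescence read.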

[19] = Cell Viability - LYMP1-002 - Assay at 24 hr (AID 993); also: potency is read from the fitted curve at half-maximal effect
Method in brief: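 Acute toxicity is measured as concentration-dependent loss of cellular ATP in a human lymphoblastoid line (Coriell LYMP1-002) after 24 h treatment in complete medium. ATP is quantified by luciferase luminescence and AC50 derived by Hill modelling.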

[20] = Cell Viability - LYMP1-002 - Assay at 40 hr (AID 994); also: nearly all actives have a fitted effect of over 60% in size; also: potency is read from the fitted curve at half-maximal effect
Method in brief: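 Cells are plated at 2500 per well and rested 5 hr at 37 C. Compounds are added and incubated 40 hr at 37 C. CellTiter-Glo reagent is added for 30 min at room temperature before luminescence is read.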

| SMILES | outcome [1] | outcome [2] | outcome [3] | Potency [4] | Potency [5] | Potency [6] | Potency [7] | Potency [8] | Potency [9] | Potency [10] | Potency [11] | Potency [12] | Potency [13] | Potency [14] | Potency [15] | Potency [16] | Potency [17] | Potency [18] | Potency [19] | Potency [20] |
| --- | --- | --- | --- | --- | --- | --- | --- | --- | --- | --- | --- | --- | --- | --- | --- | --- | --- | --- | --- | --- |
| NCCSSCCN | inactive | inactive | inactive |  |  |  |  |  |  |  |  |  |  |  |  |  |  |  |  |  |
| O=c1[nH]c2cc([N+](=O)[O-])c([N+](=O)[O-])cc2[nH]c1=O | inactive | inactive | inactive |  |  |  |  |  |  |  |  |  |  |  |  |  |  |  |  |  |
| NO | inactive | inactive | inactive |  |  |  |  |  |  |  |  |  |  |  |  |  |  |  |  |  |
| Ic1ccc(N2CCN(Cc3c[nH]c4ncccc34)CC2)cc1 | inactive | inactive | inactive |  |  |  |  |  |  |  |  |  |  |  |  |  |  |  |  |  |
| S=c1[nH]c2ccccc2s1 |  |  |  | inactive | inactive | inactive | inactive | inactive | inactive | inactive | inactive | inactive | inactive | inactive | inactive | inactive | inactive | inactive | inactive | inactive |
| CNCC[C@H](Oc1ccc(C(F)(F)F)cc1)c1ccccc1 | inactive | inactive | inactive |  |  |  |  |  |  |  |  |  |  |  |  |  |  |  |  |  |
| c1ccc2sc(SSc3nc4ccccc4s3)nc2c1 |  |  |  | inactive | inactive | inactive | inactive |  | inactive | inactive | inactive | inactive | inactive | inactive | inactive | inactive | inactive | inactive | inactive | inactive |
| O=C(O)c1cc(=O)c2ccccc2[nH]1 | inactive | inactive | inactive |  |  |  |  |  |  |  |  |  |  |  |  |  |  |  |  |  |
| NCCO |  |  |  | inactive | inactive | inactive | inactive | inactive | inactive | inactive | inactive | inactive | inactive | inactive | inactive | inactive | inactive | inactive | inactive | inactive |
| N=C1N=C(N)c2cc3ccccc3cc21 |  |  |  | 39.8 µM (active) |  |  | 50.1 µM (active) | 39.8 µM (active) | 39.8 µM (active) | 39.8 µM (active) | 39.8 µM (active) | 39.8 µM (active) | 39.8 µM (active) | 39.8 µM (active) | 39.8 µM (active) | 39.8 µM (active) | 39.8 µM (active) | 39.8 µM (active) | 39.8 µM (active) | 39.8 µM (active) |
| CN(C)c1ccc(N=NS(=O)(=O)O)cc1 |  |  |  | inactive | inactive | inactive | inactive | inactive | inactive | inactive | inactive | inactive | inactive | inactive | inactive | inactive | inactive | inactive | inactive | inactive |
| COc1cc(/C=C/C(=O)CC(=O)/C=C/c2ccc(O)c(OC)c2)ccc1O |  |  |  | 50.1 µM (active) | 50.1 µM (active) | 39.8 µM (active) | 25.1 µM (active) | 25.1 µM (active) | 25.1 µM (active) | 25.1 µM (active) | 31.6 µM (active) |  | 39.8 µM (active) | 39.8 µM (active) | 31.6 µM (active) | 25.1 µM (active) | 25.1 µM (active) | 31.6 µM (active) | 39.8 µM (active) | 39.8 µM (active) |
| O=C(O)c1cc(O)c(O)c(O)c1 |  |  |  | inactive |  | inactive | inactive | inactive | inactive | inactive | inactive | inactive | inactive | inactive | inactive | inactive | inactive | inactive | inactive | inactive |
| O=C1CN(/N=C/c2ccc([N+](=O)[O-])o2)C(=O)N1 |  |  |  |  | inactive |  |  |  |  |  | inactive |  |  |  | inactive |  | inactive |  | inactive |  |
| O=C(O)/C=C\C(=O)O |  |  |  | inactive | inactive | inactive | inactive | inactive | inactive | inactive | inactive | inactive | inactive | inactive | inactive | inactive | inactive | inactive | inactive | inactive |
| CCCCCCCCCCCCCCCCCC(=O)O |  |  |  | inactive | inactive | inactive | inactive | inactive | inactive | inactive | inactive | inactive | inactive | inactive | inactive | inactive | inactive | inactive | inactive | inactive |
